Laboratory results taken from PubChem BioAssay (Tox21).
Records with an inconclusive call do not appear. Entries that show only a call come without a potency. Values without a mark were called inactive. Active and inactive are the calls of the source. Calls follow the shape of the dose curve; as a rule, active = well fitted cell-killing curve with a large enough effect in the repeat runs; inconclusive = weak or mixed curves, or effect the other way; inactive = flat fitted curve, though single readings scatter.

Columns and labels:
[1] = cAMP Responsive Elements (CRE) small molecule antagonists, cell-based qHTS assay: qHTS cell viability counter screen (AID 2060913); also: nearly all actives have a fitted effect of over 40% in size
Method in brief: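 Cytotoxicity counter screen multiplexed with the CRE-bla antagonist read: HEK293T cells in DMEM with dialyzed FBS and 25 mM HEPES were treated 3 hrs under 0.25 uM final NKH477, then viability measured by CellTiter-Glo luminescence.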

[2] = cAMP Responsive Elements (CRE) small molecule agonists, cell-based qHTS assay: qHTS cell viability counter screen (AID 2060914); also: nearly all actives have a fitted effect of over 50% in size
Method in brief: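 Luminescence read-out (CellTiter-Glo, 30 min RT) of ATP-based viability in CRE-bla HEK 293T cells, run in the same wells as the β-lactamase reporter assay after 3 h compound treatment at 37 °C.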
Potency is read from the fitted curve at half-maximal effect.

| Structure (SMILES) | Potency [1] | Potency [2] | viability change, negative = cytotoxic [1] | activity change, negative = cytotoxicity [2] |
| --- | --- | --- | --- | --- |
| CCCCCCCCCCCC[N+](C)(C)CCCCCCCCCCCC | 40.3 µM (active) | inactive | – | – |
| CO[C@H]1C=CO[C@@]2(C)Oc3c(C)c(O)c4c(O)c(c(/C=N/N5CCN(C)CC5)c(O)c4c3C2=O)NC(=O)/C(C)=C\C=C[C@H](C)[C@H](O)[C@@H](C)[C@@H](O)[C@@H](C)[C@H](OC(C)=O)[C@@H]1C | inactive | inactive | – | – |
| O=C1CCCN1C1CCCCC1 | inactive | inactive | – | – |
| CCCc1ccc(O)c(OC)c1 | inactive | inactive | – | – |
| CC(=O)[C@H]1CC[C@H]2[C@@H]3C[C@H](C)C4=CC(=O)CC[C@]4(C)[C@H]3[C@@H](O)C[C@]12C | inactive | inactive | – | – |
| CCCCCCCCn1sc(Cl)c(Cl)c1=O | 30.6 µM (active) | 43.3 µM (active) | – | – |
| COc1cc(OC)c2ccc(=O)oc2c1 | inactive | inactive | – | – |
| [O]=[Mo](=[O])=[O] | – | – | 13.7% [at 18.9 µM] | -14.6% [at 18.9 µM] |
